Screening results as filed in PubChem BioAssay.
PfHsp90 yeast 2: reduces growth (ATP signal) of yeast expressing P. falciparum Hsp90; inhibition, % at 9.4 µM; hit rate 0.32% among 310,000; S. cerevisiae expressing PfHsp90, BacTiter-Glo ATP, 48 h; yeast lacking PDR1 and PDR3 efflux regulators; AID 504621;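 active = every replicate shows inhibition above about 80%, whatever the replicate mean, limit read from the data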;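 also: 0% = DMSO neutral controls and 100% = 20 µM radicicol positive controls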
NSD2 inh: blocks human histone methyltransferase NSD2; O96028; NSD2 peptide methylation, AlphaScreen, 120 min; inhibition, % at 12.5 µM; hit rate 0.54% among 310,000; in the data active = inhibition above about 50%
Glyco luc inh: blocks N-linked glycosylation in D54 reporter cells; reporter increase, % at 12.5 µM; D54 ERlucT glycosylation luciferase reporter, 24 h; percent of 100 nM tunicamycin response; hit rate 0.23% among 360,000;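 active = mean luciferase reporter signal, scaled so untreated is 0 and the glycosylation-blocking control 100, at or above a set limit in every replicate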;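 also: luciferase carries N-glycosylation sites so blocking glycosylation raises the light; 0% = median of neutral control wells and 100% = median of 100 nM tunicamycin wells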
MITF act: MITF TRPM1 promoter activation in melanoma cells; SK-MEL-5 TRPM1-promoter luciferase, 24 h; % of positive control, neutral wells = 0; activation, % at 12.5 µM; hit rate 0.75% among 300,000; AID 588334;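 active = mean activation of at least 80% with every replicate also reaching 80%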;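 also: 0% = neutral control wells and 100% = parthenolide positive control wells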
MITF TRPM1 inh: MITF TRPM1 promoter inhibition in SK-MEL-5 cells; SK-MEL-5 TRPM1 promoter luciferase, 24 h; inhibition, % at 12.5 µM; hit rate 0.83% among 330,000; AID 488899;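 active = mean inhibition across replicates of 60% or more, whatever share of single replicates reaches that level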
Wnt act: activates Wnt/beta-catenin signaling in a reporter cell assay; activator, plate reader; activation, % at 9.35 µM; hit rate 1.2% among 300,000; AID 743398; in the data active = activation above about 30%, passing the limit was not always enough;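 also: 0% = neutral control wells and 100% = positive control wells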
The depositor's hits bear a star; / = not tested or not shown; ! = not confirmed by another sample. Only some compounds are listed: those with a hit (about 2.9% of all), similar ones and a draw of the others.

SMILES	PfHsp90 yeast 2	NSD2 inh	Glyco luc inh	MITF act	MITF TRPM1 inh	Wnt act
COc1cc(N=c2ssnc2Cl)c(OC)cc1Cl	91*!	3	4	-16	18	4
CCCCCCCCN1C(=O)[C@@H](CC(=O)NCCCOCCCC)C[C@@]2(C(=O)OC)C1=C[C@H](C(C)(C)C)O[C@@H]2C	/	/	/	/	/	-18
CCOC(=O)C1CCN(C(=O)NS(=O)(=O)c2ccc(C)cc2)CC1	-3	-5	0	-4	5	3
O=C1c2cccnc2C(=O)N1CO	0	1	2	6	-7	-1
Cc1c(C(=O)Nc2ccc(Nc3ccccc3)cc2)cccc1[N+](=O)[O-]	17	4	0	-4	6	-2
CCOC(=O)c1sc(=NC(=O)c2ccc(C)cc2)n(C)c1C	/	-5	-3	32	-28	31*
CCOC(=O)c1ccc(N2Cc3ccccc3C2=NC(=O)c2ccncc2)cc1	-7	-2	-1	102*	-101	46*
Cc1c(C)n(CCc2ccccc2)c2ncnc(NCCO)c12	3	-1	1	138*	-135	14
O=C1C(=O)N(Cc2ccc(-c3ccccc3)cc2)c2ccc(OC(F)(F)F)cc21	/	-2	/	/	/	/
COc1ccc(-c2cc3ccc(O)cc3oc2=O)cc1	16	-8	-5	89*	-90	1
CC(C)(C)c1cc(NC(=O)c2ccc(OC3CCCC3)cc2)no1	-17	2	-2	36	-30	-2
CCc1ccc(C(=O)COC(=O)c2cccc(N3C(=O)c4c(C)nc5ccccc5c4C3=O)c2)cc1	19	0	-5	-9	8	48*
CC(=O)C1=C(C)N(CC(C)C)C(=S)NC1c1ccc(Br)cc1 (stereo not given)	/	-4	/	/	/	-1
O=C(NCc1ccc2c(c1)OCO2)c1ccc2c(c1)C(=O)N(Cc1cccnc1)C2=O	-5	0	0	-3	8	/
Cc1nc(-c2ccc(NC(=O)CC(C)C)cc2)cs1	9	-3	-6	92*	-91	37*
CCOC(=O)c1cnc2c3c(noc13)CCC2	/	-1	/	/	/	0
COc1ccc(SN=C2C(C)=CC(=O)C=C2C)cc1	91*	-4	4	-15	16	6
Cc1cc(NC(=O)c2ccc3c(c2)OCO3)no1	17	32	-5	13	-22	/
O=C(Cn1nnnc1CN1CCOCC1)N1CCC(c2cccc(Cl)c2)C1 (stereo not given)	1	2	0	3	4	1
Cc1c(NC(=O)C2CCCN(S(=O)(=O)c3ccc(F)cc3)C2)c(=O)n(-c2ccccc2)n1C (stereo not given)	/	5	/	/	/	/
CCCNc1cc(C)c(C#N)c2nc3ccccc3n12	14	-2	0	-6	4	/
COc1ccc(CNC(=O)CSc2nc3c([nH]2)c(=O)n(C)c(=O)n3C)cc1	/	-8	/	/	/	/
CCOC(=O)c1sc(NC(=O)CN2C(=O)c3cccc4cccc(c34)C2=O)nc1C	-4	-1	0	-1	5	/
CC1CCN(C(=O)c2cc(-c3ccccc3O)on2)CC1	6	/	-11	104*	-103	63*
COC1=CC(=O)c2ccccc2C1=O	-3	/	-16	-102	102*	/
SMILES	PfHsp90 yeast 2	NSD2 inh	Glyco luc inh	MITF act	MITF TRPM1 inh	Wnt act
CC(C)(C)C(=O)NNC(=O)c1cc2sccc2s1	0	14	1	-4	5	41*
CCOc1ccc(N2C(=O)c3ccccc3C2O)cc1 (stereo not given)	35	/	-3	/	/	43*
O=C(CSc1nnc(-c2ccccn2)n1-c1ccccc1)c1ccc(Cl)c(Cl)c1	/	1	/	/	/	/
CN(C)CC(C(=O)c1ccccc1)c1ccccc1 (stereo not given)	-27	/	-19	-90	91*	/
COc1cc(/C=N/NS(=O)(=O)c2ccc(C)cc2)ccc1OCc1ccc(C(=O)O)cc1	-2	0	-11	-70	72*	-18
C=CCN(C)C(C#Cc1ccccc1)Cc1ccccc1 (stereo not given)	/	0	/	/	/	/
O=C(Nc1cc(C(F)(F)F)cc(C(F)(F)F)c1)Nc1cnn(-c2ccc([N+](=O)[O-])cc2)c1C(F)(F)F	15	-1	-15	/	70*	-13
Cn1cncc1C#Cc1ccc2c(=O)c3ccccc3oc2c1	-16	/	7	68	-67	44*
O=C(CN1C(=O)NC2(CCCC2)C1=O)Nc1cc(C(F)(F)F)ccc1N1CCCCC1	6	/	0	-4	5	-3
O=C(N/N=C/c1ccc(OC(=O)c2ccccc2Cl)cc1)c1ccccn1	-5	-1	-5	96*	-93	/
